{"source": "PubChem BioAssay AID2315", "about": "(National Center for Advancing Translational Sciences (NCATS), 2010)", "note": "Where “and” joins values, the source holds several entries; their conditions need not be identical. Equal entries are not always repeated. About 27,000 (9.3%) of roughly 290,000 compounds were called active. No stated cut-off is given here; in the data, active means inhibition mostly above about 28% (no sharp cut-off); inactive means mostly below about 43%. What follows is part of a selection rich in actives, with near analogues and random picks from the rest.", "data": [{"test": "A qHTS for Small Molecule Inhibitors of Shiga Toxin; further: 0% is about no effect", "details": "Vero cells, Shiga toxin protein synthesis inhibition reporter; at 38.7 µM, hits give high values", "values": [{"smiles": "CC(=O)N1CCOc2ccc(S(=O)(=O)N3CCN(c4cccc(C(F)(F)F)c4)CC3)cc21", "inhibition": "-3.75% (inactive)"}, {"smiles": "COc1ccc(/C=N/Nc2ccccc2C(=O)O)cc1", "inhibition": "31.8% (active)"}, {"smiles": "CCOc1ccc(NC(=O)COc2ccc(S(=O)(=O)N3CCCC3)cc2)cc1", "inhibition": "22.6% (inactive)"}, {"smiles": "COCn1c(COc2ccccc2)nc2ccccc21", "inhibition": "13.8% (active)"}, {"smiles": "CC1CCN(c2c(NCc3ccc(C(=O)NCc4ccccc4)cc3)c(=O)c2=O)CC1", "inhibition": "-6.77% (inactive)"}, {"smiles": "COc1ccc(-c2nn(-c3ccccc3)cc2/C=C\\C(=O)Nc2ccc(C(=O)O)cc2)cc1", "inhibition": "-20.1% (inactive)"}, {"smiles": "Cc1nn(CCOc2ccccc2)c(=O)n1-c1ccccc1F", "inhibition": "72.3% (active)"}, {"smiles": "CN1/C(=C\\C(=O)c2oc3ccccc3c2N)C(C)(C)c2ccccc21", "inhibition": "14.5% (inactive)"}, {"smiles": "O=C(NCC1CCC(C(=O)O)CC1)OCc1ccccc1", "note": "(centres undefined)", "inhibition": "-15.3% (inactive)"}, {"smiles": "CCn1c(SCC(=O)c2ccc3ccccc3c2)nnc1-c1cccs1", "inhibition": "-3.35% (inactive)"}, {"smiles": "CNc1nc(-c2ccccc2)cc(-c2ccccc2)n1", "inhibition": "1.28% (inactive)"}, {"smiles": "COc1ccc(C(=O)Nc2nncs2)c(OC)c1", "inhibition": "62.3% (active)"}, {"smiles": "Cc1ccc(-c2nnc(Nc3ccc(C(=O)N(C)C)cc3)c3ccccc23)cc1S(N)(=O)=O", "inhibition": "1.45% (inactive)"}, {"smiles": "CCOC(=O)c1sc(NC(=O)c2ccncc2)nc1C", "inhibition": "11% (inactive)"}, {"smiles": "CN(C(=O)COC(=O)CNC(=O)C12CC3CC(CC(C3)C1)C2)c1ccccc1", "inhibition": "11.2% (inactive)"}, {"smiles": "CCOC(=O)C1(CCOC)CCN(Cc2ccc(C(=O)OC)cc2)CC1", "inhibition": "74.5% (active)"}, {"smiles": "CC(C(=O)Nc1ccc(O)c(C(=O)O)c1)N1C(=O)/C(=C/c2cccs2)SC1=S", "note": "(centres undefined)", "inhibition": "5.02% (inactive)"}, {"smiles": "CCOC(=O)c1c(-c2ccccc2)oc2cc(Br)c(O)cc12", "inhibition": "-8.35% (inactive)"}, {"smiles": "Cc1ccsc1/C=C1\\SC(N2CCOCC2)=NC1=O", "inhibition": "111% (active)"}, {"smiles": "Cc1ccccc1C(=O)N1CCC(C(=O)Oc2ccc(C#N)cc2)CC1", "inhibition": "-13.3% (inactive)"}, {"smiles": "O=C(Nc1ccc(F)cc1)C(=O)c1cn(CC(=O)N2CCOCC2)c2ccccc12", "inhibition": "15.3% (inactive)"}, {"smiles": "Cc1cccc(NC(=O)/C(=C\\c2ccco2)NC(=O)c2ccccc2)c1", "inhibition": "-2.02% (inactive)"}, {"smiles": "C(=N/N1CCN(c2ccccc2)CC1)/c1cccs1", "inhibition": "94.4% (active)"}, {"smiles": "O=C(NCCc1ccc(Cl)cc1Cl)c1cc([N+](=O)[O-])c[nH]c1=O", "inhibition": "-2.76% (inactive)"}, {"smiles": "CCOC(=O)/C(C#N)=C/c1cn(CCC(=O)O)nc1-c1ccc(Br)cc1", "inhibition": "2.95% (inactive)"}, {"smiles": "O=C(CCC(=O)Nc1ccccc1)N/N=C/c1ccccc1F", "inhibition": "144% (active)"}, {"smiles": "COc1ccc(Cn2c(-c3ccc(Cl)cc3)c[n+]3ccccc23)cc1", "inhibition": "96.6% (active)"}, {"smiles": "CC(C)(C)C1C/C(=C/c2ccco2)C(=O)/C(=C/c2ccco2)C1", "note": "(centres undefined)", "inhibition": "46.5% (active)"}, {"smiles": "N=c1oc2ccccc2cc1C(=O)N/N=C/c1ccccc1", "inhibition": "76.3% (active)"}, {"smiles": "Cc1ccc(C(=O)N/C(=C/c2cccs2)C(=O)NCC2CCCO2)cc1", "note": "(centres undefined)", "inhibition": "16.9% (inactive)"}, {"smiles": "CCOc1ccccc1-c1nc(CN2CCC(C(=O)N3CCOCC3)CC2)c(C)o1", "inhibition": "-7.77% (inactive)"}, {"smiles": "CN(c1ccc(C(=O)NCCC2=CCCCC2)cc1)S(C)(=O)=O", "inhibition": "89.4% (active)"}, {"smiles": "CCN(CC)CCNC(=O)Cn1cnc2sc(C)c(S(=O)(=O)N3CCOCC3)c2c1=O", "inhibition": "-2.57% (inactive)"}, {"smiles": "COc1ccc(CCNS(=O)(=O)c2cccc([N+](=O)[O-])c2)cc1", "inhibition": "-8.39% (inactive)"}, {"smiles": "Cn1cnc2c1c(=O)n(Cc1ccccc1C#N)c(=O)n2C", "inhibition": "-8.82% (inactive)"}, {"smiles": "O=C1N/C(=C/c2cccn2-c2ccccc2)C(=O)N1c1cccc(Cl)c1", "inhibition": "60.1% (active)"}, {"smiles": "CC1(C)c2[nH]c3ccccc3c2C[C@H]2C(=O)N(N)CC(=O)N21", "inhibition": "11.8% (inactive)"}, {"smiles": "COC(=O)Cn1cc(C(=O)c2cccs2)c2ccccc21", "inhibition": "2.14% (inactive)"}, {"smiles": "O=C(CC1CCCCC1)NCc1ccccc1", "inhibition": "107% (active)"}, {"smiles": "Cc1c(CCC(=O)N[C@@H](CC(C)C)C(=O)O)c(=O)oc2c(C)c3oc4c(c3cc12)CCCC4", "inhibition": "-1.24% (inactive)"}, {"smiles": "O=C(N/N=C\\c1ccc(Br)cc1)c1ccc(Cn2cccn2)o1", "inhibition": "26.8% (inactive)"}, {"smiles": "CCCC(=O)Nc1ccc2c(c1)nc(CCNC(=O)c1ccco1)n2C", "inhibition": "-1.85% (inactive)"}, {"smiles": "CCOC(=O)N1CCN(C(=O)C(=O)Nc2sc3c(c2C#N)CC(C)(C)OC3)CC1", "inhibition": "-6.06% (inactive)"}, {"smiles": "Cn1c(NC(=O)c2ccc3c(c2)OCO3)cc(=O)n(C)c1=O", "inhibition": "-7.32% (inactive)"}, {"smiles": "CCCS(=O)(=O)Nc1ccc(-c2cn3c(n2)SCC3)cc1", "inhibition": "27.3% (inactive)"}, {"smiles": "Cc1ccn2c(=O)c(C(=O)NCCC3=CCCCC3)c(O)nc2c1", "inhibition": "0.166% (inactive)"}, {"smiles": "COc1cccc(/C(C)=N/Nc2ncc(Cl)cc2Cl)c1", "inhibition": "38.2% (active)"}, {"smiles": "COc1ccc(S(=O)(=O)N2CCOC2CNC(=O)C(=O)NCc2ccncc2)cc1OC", "note": "(centres undefined)", "inhibition": "-13.1% (inactive)"}, {"smiles": "COc1ccc2c(CC(=O)N3CCc4cc(OC)c(OC)cc4C3)coc2c1", "inhibition": "-3.55% (inactive)"}, {"smiles": "Cc1nc(-c2ccc(F)cc2)c(CC(=O)N2CCN(S(=O)(=O)c3ccc(F)cc3)CC2)s1", "inhibition": "26.6% (inactive)"}, {"smiles": "CCOC(=O)c1oc2c(CN3CCN(C)CC3)c(O)ccc2c(=O)c1-c1ccc(Br)cc1", "inhibition": "15.8% (inactive)"}, {"smiles": "COc1ccc(NC(=O)C2CCC(CNC(=O)[C@@H]3Cc4ccccc4CN3)CC2)cc1", "note": "(some centres undefined)", "inhibition": "8.69% (inactive)"}, {"smiles": "O=C(Cn1c(=S)nc2ccccn21)N1CCc2ccccc2C1", "inhibition": "38.4% (inactive)"}, {"smiles": "Cc1ccccc1C(=O)NC(=S)Nc1ccc(N2CCN(C(=O)c3ccccc3)CC2)cc1", "inhibition": "-15.7% (inactive)"}, {"smiles": "COc1ccc(CCNC(=O)CN2C(=O)COc3ccc(S(=O)(=O)N4CCCC4)cc32)cc1OC", "inhibition": "22.2% (inactive)"}, {"smiles": "Cc1cc(NC(=O)CN2CCCCC2C)nc2c1c(=O)oc1ccccc12", "note": "(centres undefined)", "inhibition": "-0.755% (inactive)"}, {"smiles": "CC(=O)Nc1cccc(NC(=O)CSc2nccn2Cc2ccc(F)cc2)c1", "inhibition": "-6.32% (inactive)"}, {"smiles": "CCCSc1nsc(N)n1", "inhibition": "11% (inactive)"}, {"smiles": "Cc1nn(CC(=O)N2CCCCC2)c(=O)c2nn(-c3ccccc3)c(C)c12", "inhibition": "-2.2% (inactive)"}, {"smiles": "O=C(c1cccc(N2CCCC2=O)c1)N1CCOCC1", "inhibition": "20.2% (inactive)"}, {"smiles": "COc1cccc(NC(=O)c2cc(S(=O)(=O)N3CCc4ccccc43)cn2C)c1", "inhibition": "7.48% (inactive)"}, {"smiles": "CN(CC1CCCO1)S(=O)(=O)c1ccc(C(=O)Nc2ccc(F)cc2)cc1", "note": "(centres undefined)", "inhibition": "11.9% (inactive)"}, {"smiles": "OC(c1ccc(Cl)cc1)C(CN1CCOCC1)c1ccccc1", "note": "(centres undefined)", "inhibition": "2.21% (inactive)"}, {"smiles": "COc1ccccc1C(=O)Nc1ccnn1C1CCN(C(=O)C(C)(C)C)CC1", "inhibition": "20.1% (inactive)"}, {"smiles": "CCc1cc(C(=O)c2ccc(OC)cc2)c(NC(=O)CN2CCN(C)CC2)s1", "inhibition": "-6.04% (inactive)"}, {"smiles": "COc1cccc(-n2c(SCC(=O)c3c[nH]c4ccccc34)nc3ccccc3c2=O)c1", "inhibition": "-9.99% (inactive)"}, {"smiles": "CC(=O)Oc1ccc(NC(=O)CCC2CCCCC2)c(C(=O)O)c1", "inhibition": "9.77% (inactive)"}, {"smiles": "COC(=O)c1cccc(N(C(=O)CNC(=O)c2cccs2)C(C(=O)NCC2CCCO2)c2ccc(OC)c(OC)c2)c1", "note": "(centres undefined)", "inhibition": "22.3% (inactive)"}, {"smiles": "O=C(CNC(=O)c1ccc(Br)o1)NCC1CCCO1", "note": "(centres undefined)", "inhibition": "-17.7% (inactive)"}, {"smiles": "Cn1c(N2CCOCC2)c(C=O)c2ccccc21", "inhibition": "-1.16% (inactive)"}, {"smiles": "O=C1CCC(C(=O)N2CCC(O)(c3ccccc3)CC2)CN1CCc1ccccc1", "note": "(centres undefined)", "inhibition": "-9.01% (inactive)"}, {"smiles": "CN(Cc1ccccc1)C(=O)COc1ccccc1", "inhibition": "60.6% (active)"}, {"smiles": "COc1ccccc1CCNC(=O)C1CCN(C(=O)/C=C/c2ccccc2)CC1", "inhibition": "39.9% (inactive)"}, {"smiles": "Cc1ccc(OCC(=O)NCCCNC(=O)c2cccnc2)cc1C", "inhibition": "-10.2% (inactive)"}, {"smiles": "O=C(Nc1ccc(CN2CCOCC2)cc1)c1cc(Cl)ccc1Cl", "inhibition": "-2.33% (inactive)"}, {"smiles": "Cn1c(=NC(=O)CSCC(=O)N2CCCCC2)sc2ccccc21", "inhibition": "20.2% (inactive)"}, {"smiles": "N#Cc1c(NC(=O)C2CC(Cl)=CCC2C(=O)O)sc2c1CCCCC2", "note": "(centres undefined)", "inhibition": "18.3% (inactive)"}, {"smiles": "O=C(/C=C/c1ccc(F)cc1)NCCNC(=O)/C=C/c1ccc(F)cc1", "inhibition": "-7.35% (inactive)"}, {"smiles": "Cc1ccccc1Nc1nc(N)nc(CSc2nnc3ccccn23)n1", "inhibition": "37.1% (inactive)"}, {"smiles": "CCOC(CNC(=O)C1CCN(S(=O)(=O)c2ccc3nc4c(c(C(=O)O)c3c2)CC(C)CC4)CC1)OCC", "note": "(centres undefined)", "inhibition": "16.6% (inactive)"}, {"smiles": "O=[N+]([O-])c1ccc(N(CCO)Cc2ccccc2)c([N+](=O)[O-])c1", "inhibition": "6.65% (inactive)"}, {"smiles": "CS(=O)(=O)c1ccc2nc(NC(=O)CN3CCCCCC3)sc2c1", "inhibition": "18.3% (inactive)"}, {"smiles": "Cc1nc(N2CCOCC2)c2c(C)c(C(=O)Nc3ccc(C(F)(F)F)cc3)sc2n1", "inhibition": "-15.2% (inactive)"}, {"smiles": "COc1ccccc1/C=C1\\SC(=O)N(CCC(=O)N(C)C2CCS(=O)(=O)C2)C1=O", "note": "(centres undefined)", "inhibition": "18.1% (inactive)"}, {"smiles": "COc1ccc(-c2cn3cccnc3n2)cc1", "inhibition": "50.1% (active)"}, {"smiles": "COc1ccc(NC(=O)NN2CCN(C)CC2)c(OC)c1", "inhibition": "-17.8% (inactive)"}, {"smiles": "COc1ccc(NC(=O)c2cn(-c3ccccc3)nc2SC)cc1", "inhibition": "43.3% (active)"}, {"smiles": "Cc1ccccc1NC(=O)CSc1nc2ccc(Nc3nc(N4CCOCC4)nc(N4CCOCC4)n3)cc2s1", "inhibition": "23.8% (inactive)"}, {"smiles": "CCOc1ccc(C(=O)NC(=S)Nc2ccc(NC(=O)C(C)C)cc2)cc1[N+](=O)[O-]", "inhibition": "-4.8% (inactive)"}, {"smiles": "Cc1sc2nc(SCC(N)=O)n(C)c(=O)c2c1C", "inhibition": "8.03% (inactive)"}, {"smiles": "Cc1ccc(NC(=O)c2ccc(Oc3ncccn3)cc2)cc1", "inhibition": "54.9% (active)"}, {"smiles": "Cc1cccc(C)c1-n1c(C)cc(/C=C2\\C(=O)NN(c3ccccc3)C2=O)c1C", "inhibition": "-7.74% (inactive)"}, {"smiles": "O=C(N/N=C/c1ccoc1)c1ccc(Cl)cc1Cl", "inhibition": "68.7% (active)"}, {"smiles": "CCN1C(=NCCc2cccnc2)N[C@@H](c2ccccc2)C(C(=O)OC)=C1C", "inhibition": "-1.87% (inactive) and -4.64% (inactive)"}]}]}
